Sampled rows, rich in hits. Any-hit rate of the full collection: about 19%.
ASM inhibitor – blocks human secretory acid sphingomyelinase; 340,000 tested, 0.006% active; P17405; placental ASM, HMU-PC fluorogenic substrate, 60 min; Potency, µM (top dose mostly 57.5 µM), without a hit: at the top dose activity change, negative = inhibition, usual class: inhibitors; further: potency means the concentration at half of the fitted maximal effect
Target sequence (P17405 47-631 limits assumed): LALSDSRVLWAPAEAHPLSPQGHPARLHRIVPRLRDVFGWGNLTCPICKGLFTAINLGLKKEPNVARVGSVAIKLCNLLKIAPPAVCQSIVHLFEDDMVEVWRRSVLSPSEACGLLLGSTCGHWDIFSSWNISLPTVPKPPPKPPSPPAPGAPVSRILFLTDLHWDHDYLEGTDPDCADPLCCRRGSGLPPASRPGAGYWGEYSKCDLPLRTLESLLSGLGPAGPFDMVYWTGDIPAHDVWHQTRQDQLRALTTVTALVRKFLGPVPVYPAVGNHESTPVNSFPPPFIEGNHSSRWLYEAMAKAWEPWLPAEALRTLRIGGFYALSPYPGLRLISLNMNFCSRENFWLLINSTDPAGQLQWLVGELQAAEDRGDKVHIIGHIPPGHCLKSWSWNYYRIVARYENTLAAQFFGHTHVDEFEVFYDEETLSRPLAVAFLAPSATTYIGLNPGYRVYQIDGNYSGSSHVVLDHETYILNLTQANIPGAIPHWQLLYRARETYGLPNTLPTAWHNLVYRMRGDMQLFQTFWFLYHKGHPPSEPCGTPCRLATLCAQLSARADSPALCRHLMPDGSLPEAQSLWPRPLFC
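Fluorescence read-out (Ex 386 nm, Em 447 nm) after stopping the reaction at pH 10. Enzyme: ASM from human placenta; substrate HMU-PC0, 9 uM final; 60 min, 37 °C. Compound preincubation 10 min, ambient temperature.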
TDP1 cell CPT – growth inhibition of DT40 Tdp1-/-;hTDP1 cells with camptothecin (screen for TDP1 inhibitors); chicken DT40 Tdp1-/-;hTDP1 cells + 20 nM CPT, ATP luminescence, 48 h; Potency, µM (doses to about 46.2 µM), inactives show at the highest dose activity change, negative = growth inhibition, actives largely listed as inhibitors; 420,000 tested, 12% active; further: potency means the concentration at half of the fitted maximal effect; on the % scale 0 is the no-effect control and ±100 the full control effect; nearly all actives have a fitted effect of over 55% in size
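Chicken DT40 Tdp1-/- cells stably complemented with human TDP1 were seeded at 400 cells/well in medium containing 20 nM camptothecin, exposed to pin-transferred compounds, and grown at 37 °C for at least 48 hr. Viability was read as ATP luminescence.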
HepG2 viability – HepG2 cytotoxicity, counter-screen for TGF-b inhibitors; Potency, µM (highest dose often 46.1 µM), without a hit: top-dose activity change, negative = cytotoxicity, usual class: cytotoxic; AID 588856; 410,000 tested, 0.76% active; HepG2 CAGA-GFP viability, ATP luminescence, 18 h; further: potency means the concentration at half of the fitted maximal effect
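CellTiter-Glo luminescence gave cytotoxicity after 18 hours at 37 degrees C. The cells were HepG2 CAGA-GFP in 1% FBS DMEM, stimulated with 500 pg/mL TGF-beta after compound addition. %Activity was normalised to no-cell wells (complete cell-killing) and DMSO (no toxicity), and curves were fitted and classified.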
IL-1B inflam inh – inhibitors of inflammasome signaling (IL-1 beta secretion); THP-1 LPS/ATP IL-1B secretion, AlphaLISA, 16 h; hits give low values; activity change, % at 57.5 µM; 360,000 tested, 4.7% active; AID 743279; in the data active means activity change below about -50%; inconclusive means mostly about -30% to -49%; further: on the % scale 0 is the no-effect control and ±100 the full control effect
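Secreted IL-1B measured by AlphaLISA bead assay after 16 h compound exposure of THP-1 cells; compounds (final up to 57.5 uM) added 1 h before LPS (250 ng/mL) and ATP (1.25 mM) stimulation; lower signal means less secretion.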
TGFb inhibitor – inhibitors of TGF-b signaling; 410,000 tested, 1.2% active; HepG2 CAGA-GFP TGF-b/SMAD3 reporter, GFP fluorescence, 18 h; TGF-beta stimulated, 500 pg/mL final; Potency, µM (doses to about 46.1 µM), inactives show top-dose activity, negative = inhibition, usual class: inhibitors; AID 588855; further: potency means the concentration at half of the fitted maximal effect; on the % scale 0 is the no-effect control and ±100 the full control effect; nearly all actives have a fitted effect of over 65% in size
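Inhibition was scored as loss of TGF-beta-induced (500 pg/mL final, 18 hours, 37 degrees C) GFP in HEPG2 cells carrying a CAGA-GFP reporter, in DMEM with 1% FBS. Well GFP was summed per cell; Activity was normalised to unstimulated and stimulated DMSO wells, then concentration-response fitting.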
TDP1 cell noCPT – qHTS for Inhibitors of human tyrosyl-DNA phosphodiesterase 1 (TDP1): qHTS in cells in absence of CPT. AID 686978, 2013. DT40 Tdp1-/- hTDP1 cells, no CPT, ATP luminescence, 48 h. 420,000 tested, 15% active. Potency, µM (highest dose often 46.2 µM), without a hit: at the top dose activity change, negative = growth inhibition, usual class: inhibitors; further: potency means the concentration at half of the fitted maximal effect; on the % scale 0 is the no-effect control and ±100 the full control effect; nearly all actives have a fitted effect of over 55% in size
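Cells were dispensed at 400 per well, compounds added by pin tool, plates incubated ≥48 hr at 37 °C, then CellTiter-Glo added for 30 min at room temperature before luminescence reading. Line: DT40 Tdp1-/- complemented with hTDP1; camptothecin omitted.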
Numbers without * were called inactive; i = inactive; ? = inconclusive; . = no result shown. Unless noted, the call rests on the fitted dose curve; in most records, active means well fitted curve in the direction sought with a large enough effect; inconclusive means small, poorly fitted or top-dose-only effect, or another doubt; inactive means no such curve, though single readings can be large; an effect the other way counts as inactive or inconclusive.

SMILES	ASM inhibitor	TDP1 cell CPT	HepG2 viability	IL-1B inflam inh	TGFb inhibitor	TDP1 cell noCPT
Cc1ccc(CNC(=O)C2CCC(=O)N2Cc2ccc(C)cc2)cc1 (configuration not stated)	2.8%	-18.5%	-2.5%	-13.1	-5.5%	-1.1%
COc1ccc(C(=O)NCCc2nnc3ccc(SCC(=O)NCc4ccccc4)nn23)cc1	-0.5%	-29.1%	-39.0%	-8.5	?	-28.0%
Oc1ccccc1C1=NCCNC(C(F)(F)C(F)F)=C1	-11.9%	-12.3%	-15.5%	23.0	-5.2%	-1.0%
Nc1c(C(=O)Nc2cccc(F)c2)c2ccccn2c1C(=O)c1ccccc1	.	-15.8%	0.1%	.	14.5%	-21.4%
Cc1ccc(N2CCN(c3ccc(C)cc3)C2c2cccnc2)cc1	-1.7%	23.1µM*	-15.4%	-86.2*	?	?
O=C(CC(=O)N/N=C\c1ccc([N+](=O)[O-])cc1)NCCc1ccccc1	-1.9%	-4.0%	-3.2%	-29.5	0.0%	-1.6%
Cc1sc(Nc2ccc([N+](=O)[O-])cc2)nc1-c1c(C)n(C)n(-c2ccccc2)c1=O	-12.4%	?	-22.2%	-20.9	-13.4%	23.1µM*
c1ccc(-c2nnc3ccc(N4CCC5(CC4)OCCO5)nn23)cc1	-5.1%	?	-16.1%	6.7	-4.1%	?
Cc1ccc(CN2C(=O)CCC2C(=O)NCCc2ccccc2)cc1 (configuration not stated)	1.8%	16.9%	-0.8%	2.2	7.3%	4.9%
NS(=O)(=O)c1ccc(NNC(=O)c2cccs2)cc1	-1.7%	0.9%	-3.6%	.	7.2%	-2.5%
CCOc1cc(NC(=O)c2cccs2)c(OCC)cc1NC(=O)c1ccccn1	102.6%	?	-5.5%	0.0	?	?
CCC(C)NS(=O)(=O)c1ccc(S(=O)(=O)N(CCc2ccc(OC)c(OC)c2)Cc2cccs2)cc1 (configuration not stated)	0.0%	10.3µM*	-5.4%	-14.5	?	7.31µM*
COc1ccc(C(C)(NC(C)=O)c2nc(-c3ccccc3OC)cs2)cc1 (configuration not stated)	.	18.4µM*	-23.1%	-22.8	8.1%	11.6µM*
Cn1c(=O)c2c(ncn2CC(O)CNc2ccc(Br)cc2)n(C)c1=O (configuration not stated)	-4.9%	-25.8%	-27.5%	16.8	-20.1%	?
COCc1nnc(NC(=O)CCS(=O)(=O)c2ccccc2)s1	-0.1%	10.3µM*	0.3%	-97.4*	?	16.4µM*
CCN(CC)C(=O)c1c(NC(=O)c2cccc(C)c2)sc2c1CCC(C)C2 (configuration not stated)	.	23.1µM*	-1.0%	.	0.8%	16.4µM*
CC(C)c1ccc(N2C(=O)CC(Sc3nc4ccccc4o3)C2=O)cc1 (configuration not stated)	-2.5%	4.61µM*	-37.8%	-0.8	2.2%	5.8µM*
COc1cc(OCc2ccccc2)c(C(=O)/C=C/c2ccc3c(c2)OCO3)c(OC)c1OC	-2.7%	?	-8.9%	-91.1*	-4.3%	?
COCCN(C(=O)COC(=O)CNC(=O)c1cccs1)c1c(N)n(Cc2ccccc2)c(=O)[nH]c1=O	7.3%	15.8%	-25.5%	5.0	-0.5%	0.8%
COc1ccc(C(C)NC(=O)CC23CC4CC(CC(C4)C2)C3)cc1 (configuration not stated)	-1.7%	?	-22.7%	-5.7	0.6%	16.4µM*
CN(C)C1=NC[C@H](Cc2ccccc2)N1CC1CCCCC1	-3.0%	13µM*	-24.0%	-11.0	-9.3%	11.6µM*
COC(=O)[C@@H]1[C@@H](C#N)C2(c3ccccc3-c3ccccc32)N(c2ccc(Cl)cc2)N1C#N	-10.3%	3.26µM*	-67.7%	?	?	3.66µM*
Cc1ccc2cc(CCl)c(Cl)nc2c1	-2.2%	16.4µM*	1.0%	15.7	-2.5%	20.6µM*
NC(=O)Cn1c(=O)n(CCCCCC(=O)NCc2ccccc2Cl)c(=O)c2sccc21	.	?	2.0%	.	0.9%	?
Cc1cccc(NC(=O)c2c(Br)sc3c2CCCC3)c1	.	?	-35.0%	.	?	23.1µM*
SMILES	ASM inhibitor	TDP1 cell CPT	HepG2 viability	IL-1B inflam inh	TGFb inhibitor	TDP1 cell noCPT
Cc1c(C(=O)N2CCCC2)sc2ncnc(NCCCN3CCOCC3)c12	.	9.3%	.	.	.	-0.3%
CCOC(=O)C1CCN(c2ncnc3c2c(-c2ccccc2)cn3-c2ccc(Cl)cc2)CC1	.	-8.7%	-4.9%	.	-0.4%	?
COc1ccccc1Nc1nc2c(s1)CCC2	0.1%	14.6µM*	-1.8%	-11.1	9.9%	?
Oc1ccc(Cl)cc1C1C=C(c2ccc3c(c2)OCO3)NC(c2ccc(Cl)cc2)N1 (configuration not stated)	.	3.98µM*	-60.8%	.	?	6.31µM*
COc1ccc(-c2cc(C(F)(F)F)n3nc(C(=O)N4CCCCC4)cc3n2)cc1OC	163.8%	18.4µM*	-3.2%	?	-8.1%	18.4µM*
Cc1ccccc1NC(=O)C(=O)NCC1CCCN1S(=O)(=O)c1cccs1 (configuration not stated)	2.3%	-29.1%	-15.0%	4.0	-2.3%	?
O=C(N/N=C/c1cccnc1)c1cc(-c2cccs2)nc2ccccc12	47.0%	?	-45.2%	29.7	-9.7%	16.4µM*
COc1ccccc1N1CCN(S(=O)(=O)c2ccc(-c3cc(C(F)(F)F)on3)s2)CC1	.	?	1.1%	.	-3.3%	?
CC1(C(=O)NC2CCCCCCC2)CCC(=O)N1Cc1cccs1 (configuration not stated)	7.9%	-27.6%	2.9%	6.0	-8.5%	-22.7%
Cc1cccc(OCC(=O)N(Cc2ccco2)C2CCS(=O)(=O)C2)c1 (configuration not stated)	7.4%	0.5%	-2.6%	11.4	7.3%	-10.2%
CCOC(=O)C1CCN(C(=O)c2ccc3c(c2)sc2nc(-c4ccc(OC)cc4)cn23)CC1	.	23.1µM*	-20.6%	.	?	23.1µM*
CN(C)c1ccc(NC(=O)c2cc3c(=O)n4ccccc4nc3n2C)cc1	276.0%	?	1.3%	?	7.1%	14.6µM*
COc1ccc(C2c3[nH]c4ccccc4c3C[C@H]3C(=O)N(C4CCN(Cc5ccccc5)CC4)CC(=O)N23)c(OC)c1 (some centres not stated)	-5.1%	?	1.1%	9.4	-7.3%	14.6µM*

Compound activity from PubChem BioAssay.
